The panel holds about 79,000 compounds, 15% with a hit somewhere; the sample as a whole holds those more often. The source made the active and inactive calls. Rule as the data show it: active = growth inhibition above about 70%; inactive = the rest.
What was measured:
[1] = NCI Yeast Anticancer Drug Screen. Data for the rad52 strain (AID 147);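 also: 0% = growth of vehicle-treated control cultures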; conditions: S. cerevisiae rad52 mutant growth inhibition, stronger effect = higher value
Procedure, shortened: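 Yeast strain carrying a DNA damage repair alteration was exposed to test compounds. Growth inhibition was measured relative to vehicle-treated controls.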

[2] = NCI Yeast Anticancer Drug Screen. Data for the wt1 strain (AID 149);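 also: 0% = growth of vehicle-treated wt1 cultures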; conditions: S. cerevisiae wt1 strain (SPY 50644) growth inhibition, stronger effect = higher value
Procedure, shortened: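 Measured: growth of wt1 yeast under compound versus vehicle treatment, reported as inhibition.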

[3] = NCI Yeast Anticancer Drug Screen. Data for the rad50EPP+ strain (AID 151);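 also: 0% = growth of vehicle-treated control cultures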; conditions: S. cerevisiae rad50 mutant strain, stronger effect = higher value
Procedure, shortened: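 Yeast strain carrying rad50 alteration (rad50EPP+) exposed to compounds; growth inhibition measured relative to vehicle-treated controls.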

[4] = NCI Yeast Anticancer Drug Screen. Data for the mgt1 strain (AID 153); conditions: S. cerevisiae mgt1 mutant growth inhibition, stronger effect = higher value
Procedure, shortened: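 Yeast mgt1 strain (DNA repair/cell-cycle alteration panel) exposed to compounds; growth inhibition measured relative to vehicle-treated controls.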

[5] = NCI Yeast Anticancer Drug Screen. Data for the rad50 strain (AID 155);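 also: 0% = growth of vehicle-only cultures of the same strain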; conditions: S. cerevisiae rad50 strain growth inhibition, stronger effect = higher value
Procedure, shortened: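 Growth of the mutant yeast was measured after compound exposure and referenced to vehicle-treated cultures.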

[6] = NCI Yeast Anticancer Drug Screen. Data for the mec2-1 strain (AID 157); conditions: S. cerevisiae mec2-1 strain, stronger effect = higher value
Procedure, shortened: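 mec2-1 yeast strain, carrying an alteration in DNA damage repair or cell cycle control, was exposed to compounds; growth inhibition was measured relative to vehicle-treated controls.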

[7] = NCI Yeast Anticancer Drug Screen. Data for the rad14 strain (AID 159);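 also: 0% = growth of vehicle-treated control cultures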; conditions: S. cerevisiae rad14 strain growth inhibition, stronger effect = higher value
Procedure, shortened: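 Here, inhibition of yeast growth was measured after compound exposure, using a strain with a genetic defect in DNA damage repair and vehicle-treated cultures as the reference.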

[8] = NCI Yeast Anticancer Drug Screen. Data for the sgs1 mgt1 strain (AID 161);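 also: 0% = growth of cultures given vehicle only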; conditions: S. cerevisiae sgs1 mgt1 strain, stronger effect = higher value
Procedure, shortened: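 Growth of a repair-deficient yeast mutant was monitored after compound treatment and expressed as inhibition relative to vehicle-treated cultures.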

[9] = NCI Yeast Anticancer Drug Screen. Data for the CLN2oe strain (AID 163);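 also: 0% = growth of vehicle-only control cultures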; conditions: S. cerevisiae CLN2oe strain, stronger effect = higher value
Procedure, shortened: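 Yeast cells carrying a defined cell-cycle control alteration were exposed to test compounds. Growth inhibition was scored against vehicle-treated control cultures.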

[10] = NCI Yeast Anticancer Drug Screen. Data for the cln2 rad14 strain (AID 165);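 also: 0% = growth equal to vehicle treated cultures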; conditions: S. cerevisiae cln2 rad14 strain, stronger effect = higher value
Procedure, shortened: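 Yeast carrying cln2 and rad14 alterations (cell cycle control and DNA damage repair) were exposed to compounds. Growth inhibition was measured against vehicle-treated controls.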

[11] = NCI Yeast Anticancer Drug Screen. Data for the bub3 strain (AID 167); conditions: S. cerevisiae bub3 mutant strain, stronger effect = higher value
Procedure, shortened: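 Whole-cell yeast assay. The mutant strain was incubated with compounds, and growth inhibition was determined by comparison with vehicle-treated cells.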

[12] = NCI Yeast Anticancer Drug Screen. Data for the wt2 strain (AID 169);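 also: 0% = growth of vehicle-treated yeast cultures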; conditions: S. cerevisiae wt2 strain growth inhibition, stronger effect = higher value
Procedure, shortened: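 Yeast cells were exposed to test compounds, and growth inhibition was measured relative to vehicle-treated controls.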

[13] = NCI Yeast Anticancer Drug Screen. Data for the mlh1 strain (AID 171);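 also: 0% = growth of vehicle-treated control cultures of the same strain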; conditions: S. cerevisiae mlh1 strain growth inhibition, stronger effect = higher value
Procedure, shortened: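 Yeast carrying a defined genetic alteration in DNA damage repair or cell cycle control were exposed to test compounds. Growth inhibition was measured relative to vehicle-treated controls.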

[14] = NCI Yeast Anticancer Drug Screen. Data for the sgs1 strain (AID 173);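 also: 0% = growth of vehicle-only control cultures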; conditions: S. cerevisiae sgs1 mutant, stronger effect = higher value
Procedure, shortened: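 Yeast mutant strains carrying defined defects in DNA damage repair or cell cycle control were exposed to test compounds. Growth inhibition was scored against vehicle-treated controls.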

[15] = NCI Yeast Anticancer Drug Screen. Data for the mlh1 rad18 strain (AID 175); conditions: S. cerevisiae mlh1 rad18 strain growth inhibition, stronger effect = higher value
Procedure, shortened: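 Growth inhibition of the yeast strain was measured after compound exposure and expressed relative to vehicle-treated controls. The strain carries defined defects in DNA damage repair.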

[16] = NCI Yeast Anticancer Drug Screen. Data for the rad18 strain (AID 177); conditions: S. cerevisiae rad18 mutant growth inhibition, stronger effect = higher value
Procedure, shortened: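 Yeast carrying a defined DNA damage repair alteration were exposed to compounds. Growth inhibition was expressed relative to vehicle-treated controls.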

[17] = at 5.0 µM (retest, dose inferred, filed as 0.5)
[18] = at 50.0 µM (retest, dose inferred, filed as 5.0)

Measured: growth inhibition

CCOC(=O)Nc1ccc(C)c(NC(=O)OCC)c1
inactive: [1]; at 1.2 µM 3% | [1]; at 3.7 µM 8% | [1]; at 11.0 µM 15% | [1]; at 33.0 µM 21% | [1]; at 100.0 µM 23% | [2]; at 1.2 µM 6% | [2]; at 3.7 µM 13% | [2]; at 11.0 µM 12% | [2]; at 33.0 µM 15% | [2]; at 100.0 µM 17% | [3]; at 1.2 µM 4% | [3]; at 3.7 µM 8% | [3]; at 11.0 µM 19% | [3]; at 33.0 µM 34% | [3]; at 100.0 µM 47% | [4]; at 1.2 µM 3% | [4]; at 3.7 µM 9% | [4]; at 11.0 µM 12% | [4]; at 33.0 µM 12% | [4]; at 100.0 µM 16% | [5]; at 1.2 µM 5% | [5]; at 3.7 µM 6% | [5]; [17] 22% | [5]; at 11.0 µM 16% | [5]; at 33.0 µM 19% | [5]; at 50.0 µM -1.75% | [5]; at 100.0 µM 26% | [6]; at 1.2 µM 4% | [6]; at 3.7 µM 8% | [6]; [17] -2% | [6]; at 11.0 µM 11% | [6]; at 33.0 µM 19% | [6]; [18] 14% | [6]; at 50.0 µM 6% | [6]; at 100.0 µM 20% | [7]; at 1.2 µM 3% | [7]; at 3.7 µM 7% | [7]; at 11.0 µM 10% | [7]; at 33.0 µM 15% | [7]; at 100.0 µM 21% | [8]; [17] 11% | [8]; [18] 57% | [8]; at 50.0 µM 4.65% | [9]; at 1.2 µM 9% | [9]; at 3.7 µM 13% | [9]; at 11.0 µM 23% | [9]; at 33.0 µM 23% | [9]; at 100.0 µM 23% | [10]; [17] 11% | [10]; [18] 23% | [10]; at 50.0 µM -38.4% | [11]; at 1.2 µM 2% | [11]; at 3.7 µM 8% | [11]; [17] 35% | [11]; at 11.0 µM 7% | [11]; at 33.0 µM 13% | [11]; at 50.0 µM 14.3% | [11]; at 100.0 µM 13% | [12]; at 1.2 µM 4% | [12]; at 3.7 µM 8% | [12]; at 11.0 µM 10% | [12]; at 33.0 µM 14% | [12]; at 100.0 µM 13% | [13]; at 1.2 µM 3% | [13]; at 3.7 µM 8% | [13]; at 11.0 µM 14% | [13]; at 33.0 µM 19% | [13]; at 100.0 µM 23% | [14]; at 1.2 µM 3% | [14]; at 3.7 µM 6% | [14]; at 11.0 µM 12% | [14]; at 33.0 µM 20% | [14]; at 100.0 µM 30% | [15]; [17] 34% | [15]; at 50.0 µM 8.35% | [16]; at 1.2 µM 8% | [16]; at 3.7 µM 14% | [16]; at 11.0 µM 30% | [16]; at 33.0 µM 61%
active: [5]; [18] 80% | [11]; [18] 76% | [15]; [18] 78% | [16]; at 100.0 µM 82%
